Assay results: PubChem BioAssay AID504467 (National Center for Advancing Translational Sciences (NCATS), 2011)
Among all 330,000 compounds or so, about 7,700 (2.3%) were called active. A call without a number means that no potency is given here. Inconclusive results (about 26%) are left out. The call rests on the fitted dose curve; in most records, active means well fitted inhibition curve with a large enough effect; inconclusive means small, poorly fitted or top-dose-only effect, or effect the other way; inactive means flat fitted curve, though single readings scatter. For the sample, actives were picked, then their nearest neighbours and some compounds at random.
Potency means the concentration at half of the fitted maximal effect.

Assay: qHTS screen for small molecules that inhibit ELG1-dependent DNA repair in human embryonic kidney (HEK293T) cells expressing luciferase-tagged ELG1; further: nearly all actives have a fitted effect of over 55% in size
Conditions: HEK293T ELG1-luciferase reporter, luminescence, 16 h, DNA damage induced by 5-fluorouridine; series mostly up to 46.1 µM
Summary of the method: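 Overnight (16 hr) co-exposure of 2,000 cells/well to 5-fluorouridine and compound at 37 °C preceded detection. Luciferase was quantified via ONE-Glo luminescence; loss of signal denotes inhibition.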
With `CC1CC(C)CN(C(=O)COC(=O)c2ccc3ncsc3c2)C1` (stereo not drawn) the Potency was “inactive”.
In the case of `O=C(Nc1ccc(F)cc1)N1CCCC(c2nc3c(nnn3Cc3ccccc3Cl)c(=O)[nH]2)C1` (stereo not drawn), the Potency is reported as “inactive”.
For `O=C(N[C@@H]1C/C=C\C[C@@H](CC(=O)N(CCO)Cc2ccccc2)C(=O)N[C@H](Cc2ccccc2)COC1=O)OCC1c2ccccc2-c2ccccc21`, the Potency was “inactive”.
In the case of `CCN(c1ccccc1)S(=O)(=O)c1ccc(C(=O)Nc2nccs2)cc1`, the Potency is reported as “inactive”.
For `COc1cc(OC)c(N2CC(C(=O)Nc3cc(Cl)ccc3N3CCOCC3)CC2=O)cc1Cl` (stereo not drawn), the Potency was “inactive”.
With `COc1ccccc1C(=O)Nc1ccc(C)c(S(=O)(=O)N2CCCCC2)c1` the Potency was 4.11 µM (active).
In the case of `Cn1nccc1CNC(=O)c1ccnn1C`, the Potency is reported as “inactive”.
In the case of `CCOc1ccc(CCNC(=O)CN2C(=O)NC3(CCc4ccccc43)C2=O)cc1OCC` (stereo not drawn), the Potency is reported as “inactive”.
With `Cc1cccc2cc(CN(Cc3cccs3)C(=S)NCc3ccco3)c(=O)[nH]c12` the Potency was 20.6 µM (active).
In the case of `CN(CC(=O)NCCc1ccc(S(N)(=O)=O)cc1)CC(=O)Nc1ccc(F)c(F)c1F`, the Potency is reported as “inactive”.
For `O=C(OCc1cc(=O)n2ccsc2n1)C1(c2ccc(Cl)cc2)CC1`, the Potency was “inactive”.
For `O=C(O)CCCn1c(=O)c2cccn2c2ccc(F)cc21`, the Potency was “inactive”.
For `O=C(CNC(=O)C1COc2ccccc2O1)N/N=C/c1cc(Br)c(O)c(Br)c1` (stereo not drawn), the Potency was “inactive”.
With `CCC(CO)Oc1cc(NC(=O)c2cccc3ccccc23)c2ncn(C(C)C)c2c1` (stereo not drawn) the Potency was 14.6 µM (active).
In the case of `COc1ccc(-c2cc(C(=O)N(C)CC(=O)Nc3ccccc3Cl)c3ccccc3n2)cc1OC`, the Potency is reported as 2.06 µM (active).
In the case of `Cn1c(-c2sc3cc(C(F)(F)F)cnc3c2-c2ccccc2)n[nH]c1=S`, the Potency is reported as “inactive”.
In the case of `N#Cc1c(NC(=O)CCCN2C(=O)c3ccccc3C2=O)oc(-c2ccccc2)c1-c1ccccc1`, the Potency is reported as 7.94 µM (active).
For `O=C(CN1C(=O)c2ccccc2S1(=O)=O)NC1CCCCC1`, the Potency was “inactive”.
With `O=C(Nc1ccc(C(F)(F)F)cc1)c1cccc(-n2cnnn2)c1` the Potency was “inactive”.
In the case of `Cn1c(-c2sccc2OCc2cccc(C(F)(F)F)c2)n[nH]c1=S`, the Potency is reported as 23.1 µM (active).
For `CCc1ccc2[nH]c(=O)c(Cc3ccccc3)c(O)c2c1`, the Potency was “inactive”.
With `O=C1COc2ccc(C(=O)CSc3ccc(Br)cc3)cc2N1` the Potency was “inactive”.
In the case of `COc1cccc2cc(C(=O)NCc3ccc(C)cc3)c(=N)oc12`, the Potency is reported as “inactive”.
In the case of `CC1CCCCN1S(=O)(=O)c1ccc(S(=O)(=O)N(CC(=O)Nc2ccccc2)Cc2cccs2)cc1` (stereo not drawn), the Potency is reported as 18.4 µM (active).
In the case of `COc1ccc(-c2oc(/N=C/N3CCCC3)c(C#N)c2-c2ccc(OC)cc2)cc1`, the Potency is reported as “inactive”.
In the case of `COc1ccc(C(=O)NC2CCN(C(=S)NCCc3ccccc3)CC2)cc1`, the Potency is reported as “inactive”.
With `COc1ccc(C(=O)OCC(=O)c2cc(C)n(CC3CCCO3)c2C)cc1[N+](=O)[O-]` (stereo not drawn) the Potency was “inactive”.
With `COc1ccc(-n2c(=O)[nH]c3cc(C(=O)NCCc4ccc(OC)c(OC)c4)ccc3c2=O)c(OC)c1` the Potency was “inactive”.
In the case of `COc1ccc(NC(=O)NCCN2CCN(c3ccc(C)cc3)CC2)c(Cl)c1`, the Potency is reported as “inactive”.
For `COc1cccc(N(CC(=O)Nc2cccc(F)c2)S(C)(=O)=O)c1`, the Potency was “inactive”.
With `CN(C(=O)Cn1nnc(-c2ccc(F)cc2)n1)C1CCS(=O)(=O)C1` (stereo not drawn) the Potency was “inactive”.
For `CC(=O)NCCC(=O)Nc1cc(S(=O)(=O)N2CCCCC2)ccc1Oc1cccc(C)c1`, the Potency was “inactive”.
With `CCOc1ccc(NC(=O)C2CCN(C(=O)N3CCOc4ccccc43)CC2)cc1` the Potency was “inactive”.
With `CCN(CC(=O)NC(C)C)C(=O)c1cc(S(=O)(=O)N2CCCCC2)ccc1N1CCCCC1` the Potency was “inactive”.
With `Cc1[nH]c2ccccc2c1C(=O)C(C)Sc1nnc(C2CC2)o1` (stereo not drawn) the Potency was “inactive”.
With `Cc1ccc(NC(=O)c2ccc(S(=O)(=O)NCC3CCCO3)cc2)cc1C` (stereo not drawn) the Potency was “inactive”.
For `NS(=O)(=O)c1ccc(CCNC(=O)CNC(=O)Cc2ccccc2)cc1`, the Potency was “inactive”.
With `O=C(Nc1ccc(N2CCN(C(=O)C3CC3)CC2)cc1)c1cccs1` the Potency was “inactive”.
For `c1ccc(-c2oc3ncnc(N4CCOCC4)c3c2-c2ccccc2)cc1`, the Potency was “inactive”.
In the case of `CCCn1nc(C(=O)NNC(=O)CCOc2ccccc2OCC)c2ccccc2c1=O`, the Potency is reported as “inactive”.
In the case of `O=C(Nc1ccncc1)c1ccc(Cl)c([N+](=O)[O-])c1`, the Potency is reported as “inactive”.
In the case of `O=S(=O)(c1cccs1)N1CCN(CCOc2ccccc2)CC1`, the Potency is reported as “inactive”.
With `O=C(NCCc1ccco1)C(=O)NCCC1CCCCN1S(=O)(=O)c1ccccc1` (stereo not drawn) the Potency was “inactive”.
For `O=C(NCCCO)c1cc2c([nH]c3ccccc32)c(-c2ccc(F)cc2)n1`, the Potency was 18.3 µM (active).
In the case of `COc1ccc(-n2c(C)cc(C(=O)CSc3nnc(-c4cccs4)o3)c2C)cc1`, the Potency is reported as 6.51 µM (active).
With `NC(N)=Nc1nc(-c2ccccc2)c2cc(Cl)ccc2n1` the Potency was “inactive”.
For `COc1ccccc1N1CCN(C(=O)Cn2nnc(-c3cccs3)n2)CC1`, the Potency was “inactive”.
With `CCOCC(=O)Nc1sc2c(c1C(=O)OCC)CCCC2` the Potency was “inactive”.
With `O=c1ccc2cc(S(=O)(=O)Nc3ccccc3F)ccc2o1` the Potency was “inactive”.
For `COCCn1c(SCC(=O)Nc2cc(Cl)ccc2OC)nc2c(c1=O)SC(C)C2` (stereo not drawn), the Potency was 25.9 µM (active).
In the case of `O=C1OC[C@@H]2CCCN2C(=O)[C@H](CC(=O)N(CCO)Cc2ccccc2)C/C=C\CC[C@@H]1Cc1ccc(F)cc1`, the Potency is reported as “inactive”.
In the case of `C=CC[C@@H](CC(=O)N[C@@H](CO)Cc1ccccc1)C(=O)N[C@H](COC(=O)[C@H](CC=C)CC(=O)OC(C)(C)C)Cc1ccccc1`, the Potency is reported as “inactive”.
For `COc1cc(OC)cc(-c2sc3ccc(OC)cc3c2-c2ccc3cc[nH]c3c2)c1`, the Potency was “inactive”.
In the case of `CC(=O)Nc1cccc(OCC(=O)/C=C2\N(C)c3ccccc3C2(C)C)c1`, the Potency is reported as 18.3 µM (active).
In the case of `O=C(CNC(=O)c1cccs1)N/N=C/c1cccc(Br)c1`, the Potency is reported as “inactive”.
For `O=C(CSc1nc2ccccc2c(=O)n1-c1ccc(F)cc1)NC1CC1`, the Potency was “inactive”.
For `CNC(=O)c1sc(Nc2ccc(OCc3ccccc3)cc2)nc1C`, the Potency was 8.2 µM (active).
In the case of `Cn1c(SCC(=O)Nc2nccs2)nnc1-c1cccnc1`, the Potency is reported as “inactive”.
In the case of `Cc1ccc(S(=O)(=O)N2CCC(C(=O)OCC(=O)N(C)c3ccccc3)CC2)cc1C`, the Potency is reported as “inactive”.
For `CC(=O)NC(Cc1c[nH]c2ccccc12)C(=O)O` (stereo not drawn), the Potency was “inactive”.
For `CC(C)n1ncc2c(C(=O)NCc3ccccc3CN(C)C)cc(C3CC3)nc21`, the Potency was “inactive”.
In the case of `C=C(C)C(=O)Nc1cccc(C(C)=O)c1`, the Potency is reported as “inactive”.
In the case of `CCN(C(=O)CSc1nnnn1-c1ccc(OC)cc1)C1CCS(=O)(=O)C1` (stereo not drawn), the Potency is reported as “inactive”.
In the case of `Cn1cc(C(=O)c2ccc(Cl)cc2Cl)cc1C(=O)NN`, the Potency is reported as “inactive”.
In the case of `O=S(=O)(c1cccs1)N1CCN(Cc2ccccc2)CC1`, the Potency is reported as “inactive”.
For `CSc1nc(-c2ccccc2)nc(C(Cl)Cl)n1`, the Potency was 20.6 µM (active).
For `CCOC(=O)c1sc(NC(=O)CSc2nc3c(c(=O)n2-c2ccccc2)SCC3)c(C(=O)OCC)c1C`, the Potency was “inactive”.
In the case of `C=CCn1c(SCc2cc(C(=O)OC)c(C)o2)nnc1-c1ccncc1`, the Potency is reported as “inactive”.
With `O=c1[nH]c(N2CCN(Cc3ccc4c(c3)OCO4)CC2)nc2c1CCCC2` the Potency was “inactive”.
With `COc1ccc(/C=C/C(=O)NC(=S)N2CCCC(C(N)=O)C2)cc1` (stereo not drawn) the Potency was “inactive”.
In the case of `CC(Oc1ccc(F)cc1)C(=O)Nc1cc(S(=O)(=O)N2CCOCC2)ccc1N1CCN(C)CC1` (stereo not drawn), the Potency is reported as “inactive”.
For `O=c1[nH]cccc1-c1nc2ccccc2n1Cc1ccc(Cl)cc1`, the Potency was “inactive”.
For `COc1ccc(CCNC(=O)CCc2cn(C)c3ccccc23)c(OC)c1`, the Potency was “inactive”.
For `COc1cccc(C(=O)Nc2nnc(S(=O)(=O)N3CCOCC3)s2)c1`, the Potency was “inactive”.
For `COc1ccc(NC(=O)C2CCN(S(=O)(=O)c3ccc4[nH]c(=O)oc4c3)CC2)c(OC)c1`, the Potency was “inactive”.
With `COc1ccc(OC)c(C(C)NC(=S)Nc2ccc(S(=O)(=O)Nc3ncccn3)cc2)c1` (stereo not drawn) the Potency was “inactive”.
In the case of `COc1cccc(NC(=O)C2CCCN(c3ncnc4c3nc3n4CCCCC3)C2)c1` (stereo not drawn), the Potency is reported as 14.6 µM (active).
In the case of `CCN(CC)c1ccc(NC(=O)CN2C(=O)NC3(CCc4ccccc43)C2=O)cc1` (stereo not drawn), the Potency is reported as “inactive”.
For `Cc1cc(C)n(-c2nc(C(F)(F)F)nc3ccccc23)n1`, the Potency was “inactive”.
For `COc1ccc(Cl)cc1NC(=O)CN(C)C(=O)c1ccc2n[nH]nc2c1`, the Potency was “inactive”.
In the case of `CC(=O)c1cccc(NC(=O)c2ccncc2)c1`, the Potency is reported as “inactive”.
In the case of `N#CC1=C(N)Oc2c(ccc3cccnc23)C1c1ccncc1` (stereo not drawn), the Potency is reported as 9.2 µM (active).
In the case of `COc1ccc(NC(=O)C2CCC(CNc3c(N4CCCCC4)c(=O)c3=O)CC2)c(OC)c1` (stereo not drawn), the Potency is reported as 7.3 µM (active).
With `COc1ccccc1CN1CCN(C(c2ccccc2)c2ccccc2)CC1` the Potency was “inactive”.
For `COc1ccc(C2=NS(=O)(=O)N(C)C(C(=O)NC(C)c3ccccc3)=C2)cc1` (stereo not drawn), the Potency was “inactive”.
In the case of `Cc1ccc(NC(=O)Cn2cnc3c(OCc4ccccc4)ncnc32)cc1C`, the Potency is reported as “inactive”.
In the case of `O=C(CN1C(=O)NC2(CCOc3ccccc32)C1=O)Nc1cccc([N+](=O)[O-])c1` (stereo not drawn), the Potency is reported as “inactive”.
For `CCn1c(=O)c2ccccc2n(CC(=O)N2CCCc3ccccc32)c1=O`, the Potency was “inactive”.
For `CC(C)(CNC(=O)c1ccc(Cl)c(S(=O)(=O)N2CCc3ccccc3C2)c1)N1CCOCC1`, the Potency was 1.83 µM (active).
In the case of `COc1cccc(CNc2ncc(-c3ccccc3)n2C)c1`, the Potency is reported as “inactive”.
For `O=C(CN1C(=O)CCC1=O)Nc1ccc(S(=O)(=O)N2CCOCC2)cc1`, the Potency was “inactive”.
With `COc1cc(C(=O)NC2CCN(Cc3ccccc3)CC2)cc(Cl)c1OC(C)C` the Potency was “inactive”.
With `CCN(C(=O)COC(=O)CCOc1cccc(C)c1)c1c(N)n(Cc2ccccc2)c(=O)[nH]c1=O` the Potency was “inactive”.
For `Cc1ccn2cc(C(=O)NC3CCN(Cc4ccccc4)CC3)nc2c1`, the Potency was 20.6 µM (active).
For `Cc1cccc(S(=O)(=O)N2CN(CC3CCCO3)c3nc4ccccc4nc32)c1` (stereo not drawn), the Potency was “inactive”.
For `O=C(NCCc1ccccn1)c1cccnc1Oc1ccc(Cl)cc1`, the Potency was “inactive”.
With `CCc1ccc2nc(N(CCCN(C)C)C(=O)c3ccc4c(c3)OCCO4)sc2c1` the Potency was “inactive”.
In the case of `O=C(CSc1nc2nccnc2c(=O)n1Cc1cccs1)Nc1ccccc1F`, the Potency is reported as “inactive”.
